# Test results reported in article PMC4336329 (PLoS ONE, 2015).
# About 2,200 (0.71%) of roughly 310,000 compounds showed an effect of 50% or more. The effect is printed as a negative number. The list comes from a sample in which strong results are over-represented; it also holds similar structures and randomly drawn compounds.
# Molecular target: human ether-à-go-go-related gene (hERG) potassium channel (human, UniProt Q12809)
# Test: primary screen, population patch clamp on CHO cells stably expressing hERG; higher = less effect of the substance
# Description: Briefly, Chinese hamster ovary (CHO) cells stably expressing the hERG channel were dislodged from tissue culture flasks and dispensed into PPC plates. […] During the recording, background leak currents were estimated by a 100 ms step to -80 mV from an initial holding potential of -70 mV and subtracted from the subsequent current measurement. The campaign was conducted in two phases using slight differences in recording protocol. In the first phase, the initial voltage pulse used a 100 ms step to -30 mV from a holding potential of -70 mV, a 2 s conditioning step to +25 mV, and a 2 s test step to -30 mV. During the second phase of the screen, the potential during the conditioning step was raised to +45 mV. In both phases of the campaign, a secondary voltage pulse was applied using the same parameters as the second phase initial pulse. The initial and secondary pulses were applied in the absence of compound, and upon application of 1 μM and 10 μM test concentrations. Small molecule effects on hERG current density were quantified by […].
# human ether-à-go-go-related gene (hERG) potassium channel, sequence (Q12809 whole entry, looked up): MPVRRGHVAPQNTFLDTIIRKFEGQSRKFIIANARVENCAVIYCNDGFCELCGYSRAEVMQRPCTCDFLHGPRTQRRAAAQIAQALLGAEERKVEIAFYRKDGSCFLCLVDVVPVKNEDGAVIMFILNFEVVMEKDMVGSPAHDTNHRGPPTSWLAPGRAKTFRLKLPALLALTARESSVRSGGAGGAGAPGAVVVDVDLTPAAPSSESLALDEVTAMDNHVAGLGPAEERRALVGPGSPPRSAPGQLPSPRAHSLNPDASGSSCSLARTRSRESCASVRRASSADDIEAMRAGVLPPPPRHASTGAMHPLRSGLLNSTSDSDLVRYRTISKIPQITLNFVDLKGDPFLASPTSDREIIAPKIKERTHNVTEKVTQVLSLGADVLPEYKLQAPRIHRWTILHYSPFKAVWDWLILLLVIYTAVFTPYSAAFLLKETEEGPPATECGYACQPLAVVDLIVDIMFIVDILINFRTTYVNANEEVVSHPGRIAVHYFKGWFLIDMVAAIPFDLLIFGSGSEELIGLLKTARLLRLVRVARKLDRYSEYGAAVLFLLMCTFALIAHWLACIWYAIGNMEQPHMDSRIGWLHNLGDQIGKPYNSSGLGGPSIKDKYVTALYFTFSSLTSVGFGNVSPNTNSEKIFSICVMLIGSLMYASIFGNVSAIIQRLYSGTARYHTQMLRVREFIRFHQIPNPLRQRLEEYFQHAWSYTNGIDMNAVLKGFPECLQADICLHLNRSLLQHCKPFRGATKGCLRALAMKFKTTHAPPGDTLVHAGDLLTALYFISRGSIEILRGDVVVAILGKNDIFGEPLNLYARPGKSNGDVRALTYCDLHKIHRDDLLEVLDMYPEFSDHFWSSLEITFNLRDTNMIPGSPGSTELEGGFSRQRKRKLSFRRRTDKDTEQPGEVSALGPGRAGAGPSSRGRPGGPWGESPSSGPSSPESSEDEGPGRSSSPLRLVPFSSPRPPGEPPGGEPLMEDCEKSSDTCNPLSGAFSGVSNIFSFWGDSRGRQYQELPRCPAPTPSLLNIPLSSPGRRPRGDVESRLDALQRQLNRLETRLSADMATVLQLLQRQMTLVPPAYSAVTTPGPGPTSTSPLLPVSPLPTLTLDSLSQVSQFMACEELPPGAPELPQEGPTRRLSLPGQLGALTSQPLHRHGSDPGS
row,Compound,"hERG current change (%, negative = inhibition) at 1uM"
1,CCOc1ccccc1-n1c(SCC(=O)NC(C)CC)nnc1-c1ccoc1C (centres unmarked),-2.44%
2,O=C(NCC1CCCO1)c1cccc2ccccc12 (centres unmarked),17.8%
3,COc1ccc(CCNc2c3ccccc3nc3ccccc23)cc1OC.Cl,-59.8%
4,C=CCNC(=S)N1CCN(c2ccc([N+](=O)[O-])cc2)CC1,-52.1%
5,O=C(NCCCN1CCN(CCCNC(=O)c2cccc(Cl)c2)CC1)c1cccc(Cl)c1,-74.5%
6,Cc1ccc2c(c1)CC1(CN2C)C(=O)NC(=O)N(C(C)C)C1=O (centres unmarked),19.3%
7,O=C1OCCC1Sc1nnc(-c2ccc3c(c2)OCO3)n1-c1ccccc1 (centres unmarked),4.75%
8,CCCCn1c(O)c(C(=O)/C=C/c2ccc3c(c2)OCO3)c(=O)[nH]c1=O,11.9%
9,CN(Cc1nc2ccccc2c(=O)[nH]1)C(=O)c1cccc(S(=O)(=O)N2CCCCCC2)c1,4.23%
10,CN(C)CCCN(C(=O)C1COc2ccccc2O1)c1nc2cc3c(cc2s1)OCO3.Cl (centres unmarked),-21.3%
11,CCn1c2ccccc2c2cc(NC(=O)CSc3nnnn3-c3ccccc3)ccc21,9.35%
12,O=C(COc1ccc([N+](=O)[O-])cc1)Nc1ccc(S(=O)(=O)N2CCOCC2)cc1,-55.1%
13,O=C(CNC(=O)c1ccc(Oc2ccccc2)cc1)OC1CCCCC1=O (centres unmarked),-58.8%
14,CCOC(=O)Cc1csc(NC(=O)CSc2nnnn2-c2ccc(C)c(C)c2)n1,10%
15,Cc1cc(C)cc(NC(=O)CN2CCC(NC(=O)c3cccc(F)c3)CC2)c1,4.29%
16,CC(C(=O)Oc1ccc2c(c1)OCO2)N1C(=O)c2ccccc2C1=O (centres unmarked),-1.93%
17,NC1=Nc2cccc3cccc1c23,12.8%
18,O=C(NCC(=O)N1CCN(c2cccc(Cl)c2)CC1)c1ccc(Br)o1,-57.5%
19,Cc1nc(-c2ccccc2)nc2[nH]c(C(C)C)cc(=O)c12,-5.88%
20,O=C(N/C(=C\c1ccc([N+](=O)[O-])cc1)C(=O)N1CCCCC1)c1ccco1,-41.5%
21,Cc1cccc(OCC(=O)NC(=S)Nc2ccc(S(=O)(=O)NC3CCCCC3)cc2)c1,11.2%
22,CSc1ccccc1-n1nnnc1SCC(=O)Nc1ccccc1C,-9.11%

row,Compound,"hERG current change (%, negative = inhibition) at 1uM"
1,Cl.N=c1n(Cc2ccc(Cl)cc2)c2ccccc2n1CC(O)COc1ccccc1 (centres unmarked),-17.1%
2,O=C(c1ccc(OC2CCN(Cc3ccc(F)cc3)CC2)cc1)N1CCCC1,7.68%
3,Cc1cccc(-n2c(O)c(/C=N/NC(=O)c3ccccc3Cl)c3ccccc3c2=O)n1,9.11%
4,CC(=O)c1ccc(NC(=S)Nc2cccc(Cl)c2C)cc1,12.3%
5,COc1ccc(S(=O)(=O)N(C)CC(=O)Nc2ccccc2SC)cc1Cl,11.6%
6,S=C(N/N=C/c1ccco1)NC1CC2CCC1C2 (centres unmarked),8.84%
7,O=C(Nc1ccnn1C1CCN(Cc2ccc(CO)o2)CC1)c1ccccc1,-0.976%
8,Cl.Fc1cccc(Nc2c3c(nc4ccccc24)CCC3)c1,-9.35%
9,Cl.O=C(CCN1CCOCC1)Nc1ccc(Cl)cc1,8.71%
10,OC(COc1ccc(OCC(O)CN2CCCCC2)cc1)CN1CCCCC1 (centres unmarked),18.1%
11,COc1ccc2nc(C)cc(N3CCC(C(N)=O)CC3)c2c1,-2.62%
12,CC(=O)N1CCCc2cc(S(=O)(=O)NC(C(=O)NC(C)c3ccccc3)C(C)C)ccc21 (centres unmarked),1.38%
13,CCOC(=O)C(C)Sc1nnc(Cn2c(=O)sc3ccccc32)n1-c1ccccc1 (centres unmarked),4.98%
14,CC(=O)N1CCN(c2ccc(NC(=O)c3ccc(Br)o3)cc2Cl)CC1,-1.25%
15,S=C1NC(c2ccccc2)N2C(=S)NC(c3ccccc3)N12 (centres unmarked),3.38%
16,CCn1c(CC(=O)Nc2ccccc2)nnc1SCC(=O)NC1CCCC1,5.86%
17,COc1ccccc1Nc1nc(N)nc(CN2CCC(C)CC2)n1,-37.3%
18,O=C(NCCc1ccccc1)/C(=C\c1ccc([N+](=O)[O-])cc1)NC(=O)c1ccccc1,3.17%
19,COC(=O)C(C)Sc1nc2c(c(=O)[nH]c(=O)n2C)n1CCC(C)C (centres unmarked),4.51%
20,CCN(CC)CCCNC(CC(=O)Nc1cccc([N+](=O)[O-])c1)C(=O)O (centres unmarked),3.62%
21,O=C(COc1ccc2ccccc2c1)N1CCN(C(=O)c2ccc([N+](=O)[O-])cc2)CC1,-69.3%
22,COc1ccccc1NC(=O)/C=C1\SCC(=O)N1C,2.4%
